This is part of a sample that, as a whole, favours compounds with a hit. Of some 83,000 tested, about 20% had one in any assay.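 The test compound was applied at a single concentration to cells in 96-well plates for 48 hours, and percent growth was recorded.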 Calls of active or inactive are those of the source. The calls were made as follows: active = growth percent below 10; inactive = the rest.
Columns and labels:
Assay in all cases: NCI-60 one-dose screen, 48 h (100 = growth as untreated, 0 = no growth, -100 = all killed)
Details in all cases: 10 µM unless noted
HCT-15 colon = system: HCT-15 colon
HT29 colon = system: HT29 colon
SNB-75 CNS = system: SNB-75 CNS
SNB-19 CNS = system: SNB-19 CNS
PC-3 prostate = system: PC-3 prostate
SK-MEL-5 melanoma = system: SK-MEL-5 melanoma
UACC-62 melanoma = system: UACC-62 melanoma
LOX IMVI melanoma = system: LOX IMVI melanoma
SK-MEL-28 melanoma = system: SK-MEL-28 melanoma
U251 CNS = system: U251 CNS

Measured: growth

COc1ccc2[nH]c(O)c(/C=c3/cc4c(c(-c5ccc(F)cc5)n3)=Nc3ccccc3-4)c2c1
active: HT29 colon -29.8%
inactive: HCT-15 colon 26.7% | SNB-75 CNS 82.6% | SNB-19 CNS 78% | PC-3 prostate 85% | SK-MEL-5 melanoma 72.1% | UACC-62 melanoma 90.2% | LOX IMVI melanoma 68.9% | SK-MEL-28 melanoma 93.9%

COc1ccc(C(=O)c2nc3ccccc3n2CC(=O)c2ccc(Cl)cc2)cc1
inactive: HCT-15 colon 17.4% | HT29 colon 16.1% | SNB-19 CNS 48.2% | PC-3 prostate 34.9% | SK-MEL-5 melanoma 20.5% | UACC-62 melanoma 13.2% | LOX IMVI melanoma 39.2% | SK-MEL-28 melanoma 45.5%
active: SNB-75 CNS 1.37%

Oc1ccc(C2c3ccccc3Oc3ccccc32)c2cccnc12
active: SK-MEL-5 melanoma -58.8% | UACC-62 melanoma 4.38% | LOX IMVI melanoma 5.35%
inactive: HCT-15 colon 30.3% | SNB-75 CNS 27.2% | SNB-19 CNS 26.7% | U251 CNS 10.8% | PC-3 prostate 34.2%

O=C(CNCCN1CCOCC1)N1c2cccc3cccc(c23)N(C(=O)CNCCN2CCOCC2)C1c1cn(-c2ccccc2)nc1-c1cccc([N+](=O)[O-])c1
inactive: HCT-15 colon 43.6% | SNB-75 CNS 57.9% | SNB-19 CNS 77.1% | PC-3 prostate 62.4% | SK-MEL-5 melanoma 57.7% | UACC-62 melanoma 94.8% | SK-MEL-28 melanoma 64%
active: HT29 colon 7.37%

O=C(Nc1cccc(C(=O)N2CCc3ccc(Cl)cc32)c1)c1ccco1
active: SNB-75 CNS 0.916%
inactive: HCT-15 colon 24.2% | HT29 colon 15.9% | SNB-19 CNS 37.6% | PC-3 prostate 69.7% | SK-MEL-5 melanoma 24.3% | UACC-62 melanoma 36.3% | LOX IMVI melanoma 35.9%

COc1cc(NC(=O)CSc2nc3ccc(C)cc3c(=O)n2Cc2ccccc2)cc(OC)c1OC
active: SNB-75 CNS -5.79%
inactive: HCT-15 colon 84.4% | HT29 colon 70.6% | SNB-19 CNS 89.8% | PC-3 prostate 74.1% | SK-MEL-5 melanoma 39.3% | UACC-62 melanoma 53.2% | LOX IMVI melanoma 61.7% | SK-MEL-28 melanoma 75.1%

O=[N+]([O-])c1ccc(N=Nc2cc(S(=O)(=O)O)c3cccc(S(=O)(=O)O)c3c2O)cc1
inactive: HCT-15 colon 118% | HT29 colon 111% | SNB-75 CNS 104% | SNB-19 CNS 112% | PC-3 prostate 98.5% | SK-MEL-5 melanoma 104% | UACC-62 melanoma 108% | LOX IMVI melanoma 106% | SK-MEL-28 melanoma 117%

O=C1c2cccc3c(-c4ccc5c(c4)ncn5C4CCCCC4)ccc(c23)C(=O)N1CCO
inactive: HCT-15 colon 98.5% | HT29 colon 83.6% | SNB-75 CNS 86.6% | SNB-19 CNS 98.1% | PC-3 prostate 85% | SK-MEL-5 melanoma 62% | UACC-62 melanoma 74.4% | SK-MEL-28 melanoma 116%

COc1ccccc1NC(=O)C1CC(c2ccc(F)cc2)=NO1 (stereo unspecified)
inactive: HCT-15 colon 99.2% | HT29 colon 103% | SNB-75 CNS 87.9% | SNB-19 CNS 96.8% | PC-3 prostate 104% | SK-MEL-5 melanoma 95.3% | UACC-62 melanoma 96% | LOX IMVI melanoma 95.5% | SK-MEL-28 melanoma 107%

CCOc1ccc(Nc2nc(-c3ccc4c(c3)NC(=O)CO4)cs2)cc1
active: SK-MEL-5 melanoma -11.2%
inactive: HCT-15 colon 51.3% | SNB-75 CNS 56.8% | SNB-19 CNS 81.4% | U251 CNS 66.8% | PC-3 prostate 24.6% | UACC-62 melanoma 52.1% | LOX IMVI melanoma 43.9% | SK-MEL-28 melanoma 33.6%

Oc1c(Cl)cc(Cl)c(Cl)c1CNCCNCc1c(O)c(Cl)cc(Cl)c1Cl
active: SK-MEL-5 melanoma -1.48% | UACC-62 melanoma -13.3% | LOX IMVI melanoma 6.53%
inactive: HCT-15 colon 25.1% | SNB-75 CNS 51.9% | SNB-19 CNS 15.9% | U251 CNS 10.1% | PC-3 prostate 44.4% | SK-MEL-28 melanoma 21.4%

COc1ccc2c(c1)oc1c(C)c3c(c(C)c12)C(=O)N(N)C3=O
active: SNB-75 CNS -55.9% | SK-MEL-5 melanoma 4.46%
inactive: HCT-15 colon 41.9% | SNB-19 CNS 46.2% | U251 CNS 13.6% | PC-3 prostate 54.1% | UACC-62 melanoma 43.6% | LOX IMVI melanoma 43.4% | SK-MEL-28 melanoma 51%

CC(=O)N1N=C(c2ccc(-n3ccc(C(F)(F)F)n3)c(F)c2)CC1c1ccc[nH]1 (stereo unspecified)
inactive: HCT-15 colon 98.8% | SNB-75 CNS 103% | SNB-19 CNS 100% | U251 CNS 99.3% | PC-3 prostate 96.7% | UACC-62 melanoma 90.7% | LOX IMVI melanoma 98.1% | SK-MEL-28 melanoma 105%

Cc1nc2ccc(Cl)cn2c1-c1nnc(SCc2ccc([N+](=O)[O-])cc2)o1
inactive: HCT-15 colon 60.3% | SNB-75 CNS 39.8% | SNB-19 CNS 39.8% | U251 CNS 57.7% | PC-3 prostate 74% | SK-MEL-5 melanoma 43.8% | UACC-62 melanoma 46.3% | LOX IMVI melanoma 69.3% | SK-MEL-28 melanoma 40.2%

N#C/C(=C\c1ccc([N+](=O)[O-])s1)c1nc2cc(Br)ccc2s1
inactive: SNB-75 CNS 12% | UACC-62 melanoma 17% | SK-MEL-28 melanoma 12%
active: HCT-15 colon -52.1% | SNB-19 CNS 7.78% | PC-3 prostate -49% | SK-MEL-5 melanoma -97.7% | LOX IMVI melanoma -54.1%

COc1ccc(C(C)=O)c(OC)c1
inactive: HCT-15 colon 106% | SNB-75 CNS 91.7% | SNB-19 CNS 100% | U251 CNS 101% | PC-3 prostate 91.1% | UACC-62 melanoma 96.1% | LOX IMVI melanoma 103% | SK-MEL-28 melanoma 109%

CCCCNC(=O)Oc1ccc(/C(=C(\C)c2ccccc2)c2ccc(OCCN3CCCCC3)cc2)cc1
active: HCT-15 colon 9.66%
inactive: SNB-75 CNS 84.6% | SNB-19 CNS 71.5% | U251 CNS 50.7% | PC-3 prostate 55.3% | SK-MEL-5 melanoma 68.9% | LOX IMVI melanoma 62% | SK-MEL-28 melanoma 46.7%

CC(=O)Nc1ccc(-c2ccc3c(c2)NC(=O)/C3=C\c2ccc[nH]2)cc1
inactive: HCT-15 colon 92.6% | SNB-75 CNS 111% | SNB-19 CNS 104% | U251 CNS 86.6% | PC-3 prostate 97.8% | SK-MEL-5 melanoma 100% | UACC-62 melanoma 105% | LOX IMVI melanoma 84.2% | SK-MEL-28 melanoma 116%

N#CC1C(C#N)C2c3ccccc3C=CN2C1C(=O)c1ccc(Br)cc1 (stereo unspecified)
inactive: HCT-15 colon 95.9% | SNB-75 CNS 90.5% | SNB-19 CNS 91.2% | U251 CNS 100% | PC-3 prostate 94% | SK-MEL-5 melanoma 90.8% | LOX IMVI melanoma 92.2% | SK-MEL-28 melanoma 102%

CCOC(=O)c1cc(C(=O)c2ccc(OC)c(OC)c2)n2ccc(/C=C/c3cc[n+](CC(=O)c4ccc(OC)c(OC)c4)cc3)cc12
inactive: HCT-15 colon 104% | SNB-75 CNS 79.4% | SNB-19 CNS 90.6% | U251 CNS 95.5% | PC-3 prostate 92.8% | SK-MEL-5 melanoma 98% | UACC-62 melanoma 96.6% | LOX IMVI melanoma 87.7% | SK-MEL-28 melanoma 104%

O=S(=O)(NCCNc1nccc(-c2c(-c3cccc(F)c3)nc3sccn23)n1)c1ccccc1
inactive: HCT-15 colon 25.8% | SNB-75 CNS 71.5% | SNB-19 CNS 55.9% | U251 CNS 44% | SK-MEL-5 melanoma 19.1% | UACC-62 melanoma 24.9% | LOX IMVI melanoma 36.3% | SK-MEL-28 melanoma 54.3%

O=S(=O)(NCCNc1nccc(-c2c(-c3cccc(F)c3)nc3sccn23)n1)c1ccc(Br)cc1
inactive: HCT-15 colon 29.2% | SNB-75 CNS 75.3% | SNB-19 CNS 59.3% | PC-3 prostate 51% | SK-MEL-5 melanoma 31.5% | UACC-62 melanoma 35.8% | LOX IMVI melanoma 38.5% | SK-MEL-28 melanoma 69.1%

CC(=O)O[C@@H]1C2CCC3C(CC[C@@]4(C)C3CC[C@@H]4C(C)N(C)C)[C@@]2(C)CC[C@@H]1NC(=O)C=C(C)C (stereo partly specified)
active: HCT-15 colon -58.1% | SK-MEL-5 melanoma -93.1% | UACC-62 melanoma -49.9% | LOX IMVI melanoma -43.5% | SK-MEL-28 melanoma -91.7%
inactive: SNB-75 CNS 12% | SNB-19 CNS 65.6% | U251 CNS 14.9% | PC-3 prostate 10.5%

O=C1OC(Cc2ccccc2)C1c1ccccc1 (stereo unspecified)
inactive: HCT-15 colon 101% | SNB-75 CNS 92.1% | SNB-19 CNS 99.1% | U251 CNS 97.5% | PC-3 prostate 106% | SK-MEL-5 melanoma 98.9% | UACC-62 melanoma 94.2% | LOX IMVI melanoma 99.3% | SK-MEL-28 melanoma 109%

O=C(Cn1c[n+](CC(=O)c2ccc([N+](=O)[O-])cc2)c2ccccc21)Nc1cccc2cccnc12
inactive: HCT-15 colon 101% | SNB-75 CNS 29.8% | SNB-19 CNS 37.5% | U251 CNS 63.7% | PC-3 prostate 38.9% | SK-MEL-5 melanoma 95.8% | UACC-62 melanoma 69.1% | LOX IMVI melanoma 86.3% | SK-MEL-28 melanoma 78.7%

COc1cc(C2=NN(C(C)=O)C(c3cc(OC)c(OC)c(OC)c3)C2)ccc1O (stereo unspecified)
inactive: SNB-19 CNS 34.9% | PC-3 prostate 13.1% | UACC-62 melanoma 15.3% | LOX IMVI melanoma 34.7% | SK-MEL-28 melanoma 68.2%
active: HCT-15 colon 4.31% | SNB-75 CNS 4.64% | U251 CNS 7.85% | SK-MEL-5 melanoma 6.65%

CCN(CC)CC[n+]1cc2cc(OC)c(OC)cc2c2ccc3cc4c(cc3c21)OCO4
inactive: HCT-15 colon 32.9% | SNB-19 CNS 14.5% | UACC-62 melanoma 31.7% | SK-MEL-28 melanoma 22.7%
active: SNB-75 CNS 3.63% | U251 CNS -38.2% | PC-3 prostate 3.91% | SK-MEL-5 melanoma -68.3% | LOX IMVI melanoma -85.8%

COc1ccc(C(=O)Cn2c(C(=O)c3ccccc3)nc3ccccc32)cc1
active: SNB-75 CNS -8.26% | SK-MEL-5 melanoma -1.14%
inactive: HCT-15 colon 18.6% | SNB-19 CNS 55.2% | U251 CNS 25.1% | PC-3 prostate 29.7% | UACC-62 melanoma 15.7% | LOX IMVI melanoma 43.8% | SK-MEL-28 melanoma 94.2%

COc1ccc(C(=O)c2cc(C)c(OC)c(C)c2)c(OC)c1NC(C)=O
inactive: HCT-15 colon 16.3% | SNB-75 CNS 56.2% | SNB-19 CNS 22.9% | SK-MEL-5 melanoma 20.6% | LOX IMVI melanoma 32% | SK-MEL-28 melanoma 49.5%

CCN(CC)c1ccc(/C=N/NC(=O)CSc2nc3ccccc3c(=O)n2Cc2ccc(S(N)(=O)=O)cc2)c(O)c1
inactive: HCT-15 colon 47.5% | SNB-75 CNS 38.8% | SNB-19 CNS 41.8% | U251 CNS 24.4% | PC-3 prostate 48.8% | SK-MEL-28 melanoma 33.1%
active: SK-MEL-5 melanoma 5.72% | UACC-62 melanoma 6.51% | LOX IMVI melanoma 1.32%
